# Legend:
# Assay in all cases: DAPPL (digital affinity profiling via proximity ligation, sequencing); 10 mM Tris-HCl pH 7.5, 50 mM NaCl, 1 mM DTT, 4% glycerol, room temperature, 30 min; GST-TFs on glutathione beads, 16-mer random dsDNA library, 0.1% formaldehyde crosslink after washing; high values mean tight binding
# [1] = target: T1, FEV (Homo sapiens, UniProt Q99581 1-238); conditions: protein: recombinant; tags: N-terminal GST; dsDNA, one strand shown
# T1 sequence: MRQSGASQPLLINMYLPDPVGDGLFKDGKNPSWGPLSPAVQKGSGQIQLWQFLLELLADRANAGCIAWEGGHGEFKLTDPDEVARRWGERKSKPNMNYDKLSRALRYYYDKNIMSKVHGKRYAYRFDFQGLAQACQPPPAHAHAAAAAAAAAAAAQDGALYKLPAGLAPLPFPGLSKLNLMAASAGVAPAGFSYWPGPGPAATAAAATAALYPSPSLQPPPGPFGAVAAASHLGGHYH
# Procedure, shortened: (§1)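 Human transcription factors were made in yeast as GST fusions, captured on glutathione beads and barcoded with DNA. With a tag-only sample included, the pool was incubated with 200 nmole of a random double-stranded 16-mer DNA library in Tris/NaCl/DTT/glycerol buffer at room temperature for 30 min, then crosslinked with 0.1% formaldehyde after washing, ligated by proximity, amplified and sequenced. For binding signal, each hexamer's read frequency for a factor is divided by its frequency for the tag-only sample.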
# [2] = target: ETV5 (Homo sapiens, UniProt P41161 1-510); conditions: protein: recombinant; tags: N-terminal GST; dsDNA, one strand shown
# ETV5, sequence (P41161 whole entry): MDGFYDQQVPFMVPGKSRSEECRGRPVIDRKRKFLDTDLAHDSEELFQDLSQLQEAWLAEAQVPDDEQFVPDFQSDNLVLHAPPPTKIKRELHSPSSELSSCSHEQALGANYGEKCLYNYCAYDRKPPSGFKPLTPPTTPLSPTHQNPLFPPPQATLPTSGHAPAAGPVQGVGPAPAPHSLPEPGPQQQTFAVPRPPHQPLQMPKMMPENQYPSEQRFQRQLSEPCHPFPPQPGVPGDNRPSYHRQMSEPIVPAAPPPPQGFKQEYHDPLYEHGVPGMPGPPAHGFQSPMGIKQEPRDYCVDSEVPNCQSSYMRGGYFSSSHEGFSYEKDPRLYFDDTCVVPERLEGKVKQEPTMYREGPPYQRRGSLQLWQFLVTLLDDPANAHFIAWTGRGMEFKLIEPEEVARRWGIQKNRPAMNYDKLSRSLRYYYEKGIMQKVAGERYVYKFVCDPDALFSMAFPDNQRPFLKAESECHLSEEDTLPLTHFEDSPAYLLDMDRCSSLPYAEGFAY
# Procedure, shortened: as §1
# [3] = target: HSF1 (Homo sapiens, UniProt Q00613 1-529); conditions: protein: recombinant; tags: N-terminal GST; chain copies: 3; dsDNA, one strand shown
# HSF1, sequence (Q00613 whole entry): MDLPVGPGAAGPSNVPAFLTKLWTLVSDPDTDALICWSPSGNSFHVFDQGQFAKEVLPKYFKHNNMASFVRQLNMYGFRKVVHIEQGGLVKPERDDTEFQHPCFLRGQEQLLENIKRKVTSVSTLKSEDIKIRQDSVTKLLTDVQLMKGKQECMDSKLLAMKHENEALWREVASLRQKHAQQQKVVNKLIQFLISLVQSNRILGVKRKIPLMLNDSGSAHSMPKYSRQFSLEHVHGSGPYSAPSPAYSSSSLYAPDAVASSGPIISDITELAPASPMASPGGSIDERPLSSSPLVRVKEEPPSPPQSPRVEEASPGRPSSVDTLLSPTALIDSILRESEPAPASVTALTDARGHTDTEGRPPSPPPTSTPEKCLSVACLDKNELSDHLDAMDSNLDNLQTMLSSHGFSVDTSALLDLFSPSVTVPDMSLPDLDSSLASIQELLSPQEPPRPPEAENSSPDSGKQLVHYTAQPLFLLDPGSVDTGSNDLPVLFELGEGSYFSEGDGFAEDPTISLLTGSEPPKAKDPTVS
# Procedure, shortened: as §1
# [4] = target: T2, SPIC (Homo sapiens, UniProt Q8N5J4 1-248); conditions: protein: recombinant; tags: N-terminal GST; dsDNA, one strand shown
# T2 sequence: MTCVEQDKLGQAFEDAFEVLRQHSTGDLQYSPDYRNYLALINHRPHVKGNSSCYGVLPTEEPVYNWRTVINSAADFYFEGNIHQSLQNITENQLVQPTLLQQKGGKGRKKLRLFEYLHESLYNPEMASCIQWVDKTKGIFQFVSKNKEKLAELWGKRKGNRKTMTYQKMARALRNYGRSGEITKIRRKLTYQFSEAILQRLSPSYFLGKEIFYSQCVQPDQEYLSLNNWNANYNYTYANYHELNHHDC
# Procedure, shortened: as §1
# [5] = target: ELF4 (Homo sapiens, UniProt Q99607 1-663); conditions: protein: recombinant; tags: N-terminal GST; dsDNA, one strand shown
# ELF4, sequence (Q99607 whole entry): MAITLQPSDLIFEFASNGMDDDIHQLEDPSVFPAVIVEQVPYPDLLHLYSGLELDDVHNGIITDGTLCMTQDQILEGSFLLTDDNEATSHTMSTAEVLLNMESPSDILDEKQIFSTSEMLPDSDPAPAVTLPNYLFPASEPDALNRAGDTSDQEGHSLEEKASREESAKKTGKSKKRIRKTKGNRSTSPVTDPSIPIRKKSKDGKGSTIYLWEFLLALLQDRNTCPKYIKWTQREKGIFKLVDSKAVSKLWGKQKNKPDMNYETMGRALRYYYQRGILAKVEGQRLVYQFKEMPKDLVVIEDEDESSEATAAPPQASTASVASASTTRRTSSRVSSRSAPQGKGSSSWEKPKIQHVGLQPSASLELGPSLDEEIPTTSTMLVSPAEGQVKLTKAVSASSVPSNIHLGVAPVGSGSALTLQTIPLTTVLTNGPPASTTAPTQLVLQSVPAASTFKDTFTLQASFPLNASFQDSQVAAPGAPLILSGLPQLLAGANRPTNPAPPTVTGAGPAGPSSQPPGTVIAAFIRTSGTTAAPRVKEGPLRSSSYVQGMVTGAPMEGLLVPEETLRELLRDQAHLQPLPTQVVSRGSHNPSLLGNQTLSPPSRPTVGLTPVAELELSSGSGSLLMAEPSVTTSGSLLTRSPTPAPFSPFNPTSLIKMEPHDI
# Procedure, shortened: as §1
# [6] = target: T3, ELK4 (Homo sapiens, UniProt P28324-2 1-405); conditions: protein: recombinant; tags: N-terminal GST; dsDNA, one strand shown
# T3 sequence: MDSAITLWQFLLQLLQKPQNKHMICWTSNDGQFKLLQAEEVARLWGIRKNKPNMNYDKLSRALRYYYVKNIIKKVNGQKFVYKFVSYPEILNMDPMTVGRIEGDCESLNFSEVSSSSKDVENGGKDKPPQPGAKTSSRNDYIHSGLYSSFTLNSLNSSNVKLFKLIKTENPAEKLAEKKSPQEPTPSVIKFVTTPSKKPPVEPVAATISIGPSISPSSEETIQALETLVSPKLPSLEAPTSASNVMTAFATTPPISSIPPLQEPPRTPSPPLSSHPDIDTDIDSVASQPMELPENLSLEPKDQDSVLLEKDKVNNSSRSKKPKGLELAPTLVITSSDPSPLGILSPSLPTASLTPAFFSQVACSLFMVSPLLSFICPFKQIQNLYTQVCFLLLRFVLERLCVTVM
# Procedure, shortened: as §1
# [7] = target: T4, ETV2 (Homo sapiens, UniProt O00321 1-342); conditions: protein: recombinant; tags: N-terminal GST; dsDNA, one strand shown
# T4 sequence: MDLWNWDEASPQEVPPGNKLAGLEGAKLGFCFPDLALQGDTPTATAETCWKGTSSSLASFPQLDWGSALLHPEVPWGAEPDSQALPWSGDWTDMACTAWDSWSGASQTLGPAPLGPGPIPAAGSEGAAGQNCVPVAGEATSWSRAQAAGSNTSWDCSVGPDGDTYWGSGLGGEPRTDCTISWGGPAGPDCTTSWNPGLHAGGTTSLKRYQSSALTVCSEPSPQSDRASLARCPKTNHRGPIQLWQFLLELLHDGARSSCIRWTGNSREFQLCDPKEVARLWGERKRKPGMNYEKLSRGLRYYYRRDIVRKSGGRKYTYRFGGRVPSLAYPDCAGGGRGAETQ
# Procedure, shortened: as §1
# [8] = target: T5, ELF3 (Homo sapiens, UniProt P78545 1-371); conditions: protein: recombinant; tags: N-terminal GST; dsDNA, one strand shown
# T5 sequence: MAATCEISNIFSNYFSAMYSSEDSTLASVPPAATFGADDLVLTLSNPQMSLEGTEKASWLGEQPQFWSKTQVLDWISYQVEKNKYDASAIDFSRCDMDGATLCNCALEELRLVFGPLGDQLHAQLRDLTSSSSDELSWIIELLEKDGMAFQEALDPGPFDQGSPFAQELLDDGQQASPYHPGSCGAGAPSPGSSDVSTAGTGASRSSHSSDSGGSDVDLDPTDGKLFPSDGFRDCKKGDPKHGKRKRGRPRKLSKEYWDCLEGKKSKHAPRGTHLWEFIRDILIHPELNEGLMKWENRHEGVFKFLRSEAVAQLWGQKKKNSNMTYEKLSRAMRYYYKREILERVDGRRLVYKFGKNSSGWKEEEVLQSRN
# Procedure, shortened: as §1
# [9] = target: CRX (Homo sapiens, UniProt O43186 1-299); conditions: protein: recombinant; tags: N-terminal GST; dsDNA, one strand shown
# CRX, sequence (O43186 whole entry): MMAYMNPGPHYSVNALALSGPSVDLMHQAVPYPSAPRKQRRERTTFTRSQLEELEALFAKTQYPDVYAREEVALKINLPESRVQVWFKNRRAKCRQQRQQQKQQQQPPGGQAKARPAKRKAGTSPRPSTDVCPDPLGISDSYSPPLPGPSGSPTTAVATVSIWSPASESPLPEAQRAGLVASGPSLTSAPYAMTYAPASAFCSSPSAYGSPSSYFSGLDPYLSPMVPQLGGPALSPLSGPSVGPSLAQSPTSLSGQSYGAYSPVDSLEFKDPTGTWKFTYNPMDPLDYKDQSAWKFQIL
# Procedure, shortened: as §1
# [10] = target: ETV1 (Homo sapiens, UniProt P50549 1-477); conditions: protein: recombinant; tags: N-terminal GST; dsDNA, one strand shown
# ETV1, sequence (P50549 whole entry): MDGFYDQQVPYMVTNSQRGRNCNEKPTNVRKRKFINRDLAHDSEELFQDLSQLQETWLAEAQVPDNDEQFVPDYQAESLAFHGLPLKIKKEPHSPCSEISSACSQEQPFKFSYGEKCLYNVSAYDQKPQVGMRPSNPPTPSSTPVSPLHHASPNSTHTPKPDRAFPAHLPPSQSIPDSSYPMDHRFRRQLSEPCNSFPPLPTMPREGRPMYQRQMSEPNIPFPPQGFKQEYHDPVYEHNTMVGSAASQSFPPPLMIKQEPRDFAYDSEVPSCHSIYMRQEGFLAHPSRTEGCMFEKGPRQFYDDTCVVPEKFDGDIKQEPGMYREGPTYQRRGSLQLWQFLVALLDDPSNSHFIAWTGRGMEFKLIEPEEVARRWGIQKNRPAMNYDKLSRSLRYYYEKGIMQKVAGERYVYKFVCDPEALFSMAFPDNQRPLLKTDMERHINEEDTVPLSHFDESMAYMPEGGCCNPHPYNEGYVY
# Procedure, shortened: as §1
# [11] = target: T6, ERF (Homo sapiens, UniProt P50548 1-548); conditions: protein: recombinant; tags: N-terminal GST; dsDNA, one strand shown
# T6 sequence: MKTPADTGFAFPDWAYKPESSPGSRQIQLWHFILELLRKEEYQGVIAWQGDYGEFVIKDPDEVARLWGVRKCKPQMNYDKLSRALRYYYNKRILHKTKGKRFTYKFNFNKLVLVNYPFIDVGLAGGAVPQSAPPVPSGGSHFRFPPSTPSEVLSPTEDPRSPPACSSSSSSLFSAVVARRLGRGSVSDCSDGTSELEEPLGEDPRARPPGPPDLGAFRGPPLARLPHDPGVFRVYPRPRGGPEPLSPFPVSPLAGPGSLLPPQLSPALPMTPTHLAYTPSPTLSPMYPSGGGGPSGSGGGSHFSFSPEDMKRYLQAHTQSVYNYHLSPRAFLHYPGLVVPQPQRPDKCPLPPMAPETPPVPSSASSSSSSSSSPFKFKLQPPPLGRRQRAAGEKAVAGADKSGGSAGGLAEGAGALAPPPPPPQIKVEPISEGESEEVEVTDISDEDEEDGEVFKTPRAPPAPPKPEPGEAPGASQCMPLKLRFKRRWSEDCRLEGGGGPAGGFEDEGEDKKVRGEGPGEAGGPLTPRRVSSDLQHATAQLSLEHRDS
# Procedure, shortened: as §1
# [12] = target: T7, ETV3L (Homo sapiens, UniProt Q6ZN32 1-361); conditions: protein: recombinant; tags: N-terminal GST; dsDNA, one strand shown
# T7 sequence: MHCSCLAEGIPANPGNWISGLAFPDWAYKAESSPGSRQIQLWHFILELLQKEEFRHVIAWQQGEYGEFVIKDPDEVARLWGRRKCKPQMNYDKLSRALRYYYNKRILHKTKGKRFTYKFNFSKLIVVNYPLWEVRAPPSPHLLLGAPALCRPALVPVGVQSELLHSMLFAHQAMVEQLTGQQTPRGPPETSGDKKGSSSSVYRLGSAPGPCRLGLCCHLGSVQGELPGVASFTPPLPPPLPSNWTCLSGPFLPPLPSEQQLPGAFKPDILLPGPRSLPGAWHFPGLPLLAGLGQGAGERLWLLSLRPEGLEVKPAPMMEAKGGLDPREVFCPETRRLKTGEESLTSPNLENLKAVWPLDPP
# Procedure, shortened: as §1
# [13] = target: T8, ETS2 (Homo sapiens, UniProt P15036 1-469); conditions: protein: recombinant; tags: N-terminal GST; dsDNA, one strand shown
# T8 sequence: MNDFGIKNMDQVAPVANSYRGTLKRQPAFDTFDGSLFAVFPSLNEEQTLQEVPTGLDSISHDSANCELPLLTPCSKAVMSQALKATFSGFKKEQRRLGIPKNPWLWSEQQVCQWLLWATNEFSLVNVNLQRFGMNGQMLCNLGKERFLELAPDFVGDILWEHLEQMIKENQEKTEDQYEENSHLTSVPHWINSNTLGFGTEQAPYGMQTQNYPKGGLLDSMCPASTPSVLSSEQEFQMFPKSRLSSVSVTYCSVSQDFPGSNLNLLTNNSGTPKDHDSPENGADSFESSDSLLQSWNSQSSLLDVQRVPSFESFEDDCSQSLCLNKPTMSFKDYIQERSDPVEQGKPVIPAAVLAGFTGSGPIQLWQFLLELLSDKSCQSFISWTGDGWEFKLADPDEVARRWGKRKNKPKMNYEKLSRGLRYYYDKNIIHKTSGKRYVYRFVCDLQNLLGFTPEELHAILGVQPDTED
# Procedure, shortened: as §1
# [14] = target: T9, SPDEF (Homo sapiens, UniProt O95238 1-335); conditions: protein: recombinant; tags: N-terminal GST; dsDNA, one strand shown
# T9 sequence: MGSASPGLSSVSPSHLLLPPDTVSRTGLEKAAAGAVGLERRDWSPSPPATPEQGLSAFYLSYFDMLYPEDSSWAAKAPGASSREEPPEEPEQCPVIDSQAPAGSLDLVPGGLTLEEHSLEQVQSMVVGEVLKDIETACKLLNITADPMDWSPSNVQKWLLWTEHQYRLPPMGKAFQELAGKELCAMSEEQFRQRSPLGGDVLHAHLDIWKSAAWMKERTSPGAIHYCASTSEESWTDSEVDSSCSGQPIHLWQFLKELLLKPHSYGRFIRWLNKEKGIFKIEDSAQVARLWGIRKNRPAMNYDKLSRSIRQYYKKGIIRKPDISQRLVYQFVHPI
# Procedure, shortened: as §1
# [15] = target: T10, ETV7 (Homo sapiens, UniProt Q9Y603 1-341); conditions: protein: recombinant; tags: N-terminal GST; dsDNA, one strand shown
# T10 sequence: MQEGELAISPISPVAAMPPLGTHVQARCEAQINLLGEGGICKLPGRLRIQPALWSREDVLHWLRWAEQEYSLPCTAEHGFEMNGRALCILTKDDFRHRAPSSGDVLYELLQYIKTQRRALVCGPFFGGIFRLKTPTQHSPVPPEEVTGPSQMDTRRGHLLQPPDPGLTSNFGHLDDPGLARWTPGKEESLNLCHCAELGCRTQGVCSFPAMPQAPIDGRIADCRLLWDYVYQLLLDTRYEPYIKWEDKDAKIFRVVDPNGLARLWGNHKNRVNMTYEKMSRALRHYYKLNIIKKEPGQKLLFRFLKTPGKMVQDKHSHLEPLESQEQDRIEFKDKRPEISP
# Procedure, shortened: as §1
# [16] = target: T11, ELF5 (Homo sapiens, UniProt Q9UKW6-2 1-255); conditions: protein: recombinant; tags: N-terminal GST; dsDNA, one strand shown
# T11 sequence: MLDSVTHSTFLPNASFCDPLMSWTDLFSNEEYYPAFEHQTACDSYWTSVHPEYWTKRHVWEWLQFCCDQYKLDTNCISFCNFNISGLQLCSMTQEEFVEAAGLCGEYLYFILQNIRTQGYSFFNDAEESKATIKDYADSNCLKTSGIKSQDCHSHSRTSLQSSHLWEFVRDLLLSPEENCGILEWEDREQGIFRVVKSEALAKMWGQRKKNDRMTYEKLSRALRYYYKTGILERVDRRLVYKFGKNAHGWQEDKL
# Procedure, shortened: as §1
# [17] = target: T12, ETV3 (Homo sapiens, UniProt P41162-2 1-143); conditions: protein: recombinant; tags: N-terminal GST; dsDNA, one strand shown
# T12 sequence: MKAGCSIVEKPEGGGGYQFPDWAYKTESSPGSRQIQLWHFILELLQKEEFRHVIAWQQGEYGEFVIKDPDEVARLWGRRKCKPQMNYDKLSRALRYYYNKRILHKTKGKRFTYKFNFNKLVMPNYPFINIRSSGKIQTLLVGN
# Procedure, shortened: as §1
# [18] = target: ETV6 (Homo sapiens, UniProt P41212 1-452); conditions: protein: recombinant; tags: N-terminal GST; dsDNA, one strand shown
# ETV6, sequence (P41212 whole entry): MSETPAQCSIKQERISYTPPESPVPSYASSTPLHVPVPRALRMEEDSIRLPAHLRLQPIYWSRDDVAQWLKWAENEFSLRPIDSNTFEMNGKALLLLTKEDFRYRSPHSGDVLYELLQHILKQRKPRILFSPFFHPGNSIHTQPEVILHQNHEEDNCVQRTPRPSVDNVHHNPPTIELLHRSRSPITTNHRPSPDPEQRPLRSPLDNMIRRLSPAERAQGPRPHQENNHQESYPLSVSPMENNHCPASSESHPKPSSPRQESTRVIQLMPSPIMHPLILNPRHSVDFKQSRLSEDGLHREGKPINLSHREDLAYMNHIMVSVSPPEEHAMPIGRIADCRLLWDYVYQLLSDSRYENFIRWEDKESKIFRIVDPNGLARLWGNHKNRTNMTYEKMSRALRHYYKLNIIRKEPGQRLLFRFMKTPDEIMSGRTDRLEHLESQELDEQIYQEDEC
# Procedure, shortened: as §1
sequence,measurement,setting,value
TAAAAC,binding signal,[1],"1.22 fold enrichment (6-mer frequency, TF over GST control)"
same,binding signal,[2],"1.18 fold enrichment (6-mer frequency, TF over GST control)"
same,binding signal,[3],"1.32 fold enrichment (6-mer frequency, TF over GST control)"
same,binding signal,[4],"1.29 fold enrichment (6-mer frequency, TF over GST control)"
same,binding signal,[5],"1.16 fold enrichment (6-mer frequency, TF over GST control)"
same,binding signal,[6],"1.15 fold enrichment (6-mer frequency, TF over GST control)"
same,binding signal,[7],"1.17 fold enrichment (6-mer frequency, TF over GST control)"
same,binding signal,[8],"1.14 fold enrichment (6-mer frequency, TF over GST control)"
same,binding signal,[9],"1.66 fold enrichment (6-mer frequency, TF over GST control)"
same,binding signal,[10],"1.18 fold enrichment (6-mer frequency, TF over GST control)"
same,binding signal,[11],"1.22 fold enrichment (6-mer frequency, TF over GST control)"
same,binding signal,[12],"1.2 fold enrichment (6-mer frequency, TF over GST control)"
same,binding signal,[13],"1.15 fold enrichment (6-mer frequency, TF over GST control)"
same,binding signal,[14],"1.18 fold enrichment (6-mer frequency, TF over GST control)"
same,binding signal,[15],"1.27 fold enrichment (6-mer frequency, TF over GST control)"
same,binding signal,[16],"1.12 fold enrichment (6-mer frequency, TF over GST control)"
same,binding signal,[17],"1.24 fold enrichment (6-mer frequency, TF over GST control)"
same,binding signal,[18],"1.16 fold enrichment (6-mer frequency, TF over GST control)"

# — PMC7862700, “An all-to-all approach to the identification of sequence-specific readers for epigenetic DNA modifications on cytosine”
